Source: PubChem BioAssay
F508del corr: correctors of CFTR F508del function in bronchial epithelial cells; actives 0.36% (n = 350,000); activity (quench increase), % at 7.58 µM; CFBE cells, YFP halide quenching; stimulated with forskolin plus potentiator P3; % fluorescence drop versus neutral controls;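 active = mean added fluorescence quench of at least 8% versus neutral control, with both replicates also reaching 8%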;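 also: cells transiently co-express mutant CFTR-F508del with the halide-sensitive YFP; corrector assay measuring rescue of mutant channel to the surface after 24 h compound exposure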
MPTP block: blocks calcium-induced mitochondrial swelling | inhibition, % at 10 µM | isolated mouse mitochondria, Ca2+ swelling absorbance, 30 min | actives 1.4% (n = 360,000);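 active = inhibition of 50% or more, scaled per plate between neutral and stimulator controls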;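 also: 0% = DMSO wells given calcium and 100% = 1 mM EGTA wells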
CendR NRP1 mod: NRP-1/CendR interaction modulation; O14786; FAM-RPARPAR peptide binding to NRP-1, fluorescence polarization; inhibition, % at 25 µM; actives 0.85% (n = 360,000); AID 602438;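 active = inhibition or corrected inhibition above about 18%, plus a signal ratio from 0.5 to 1.5, limit read from the data, passing the limit was not always enough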
ATG4B inhibitor: blocks human ATG4B protease cleavage of LC3 substrate; Q9Y4P1; ATG4B cleavage of LC3-PLA2, NBD-HPC fluorescence, 1 h; inhibition, % at 8.33 µM; actives 0.51% (n = 340,000); in the data active = inhibition above about 40%
SKN-1 block: C. elegans SKN-1 inhibition; C. elegans VP596 Pgst-4::GFP/RFP ratio, acrylamide-induced, 24 h; inhibition, % at 21.8 µM; actives 0.49% (n = 360,000);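 active = interference check ratio from 0.5 to 1.5 plus GFP to RFP signal ratio inhibition reaching or exceeding a fixed threshold, cut at about 30% in these data, passing the limit was not always enough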
ATG4B conf: ATG4B (human) inhibition, single-dose confirmed; shares compounds with ATG4B inhibitor; ATG4B protease fluorescent substrate cleavage assay; inhibition, % at 8.33 µM; actives 92% (n = 320); AID 504757; in the data active = inhibition above about 39%
PLA2 ctr: inhibits human PLA2, flagging false ATG4B inhibitors. inhibition, % at 8.33 µM. purified PLA2, NBD-C6-HPC fluorescence, 45 min. actives 66% (n = 1,600). AID 588402. shares compounds with ATG4B inhibitor; in the data active = inhibition above about 50%
An asterisk follows results filed as active. Most compounds without a hit are left out; they make up all but 2.7% or so of the library.

Screening C[C@@H]1CN([C@@H](C)CO)C(=O)Cc2cc(NC(=O)Nc3ccc(C(F)(F)F)cc3)ccc2O[C@@H]1CN(C)C(=O)Nc1ccc(C(F)(F)F)cc1 returned F508del corr -0.7.
Screening CC(=O)Nc1ccc(N/C=C/C(=O)c2ccccc2)cc1 returned F508del corr 0.5, MPTP block 0.7, CendR NRP1 mod -0.1, ATG4B inhibitor 7.1 and SKN-1 block 20.4.
`O=C(C1=C(Nc2ccccc2)c2ccccc2S(=O)(=O)N1)c1ccccc1` gave MPTP block 3.2, CendR NRP1 mod -68.4, ATG4B inhibitor 73.6*, SKN-1 block 5.1 and PLA2 ctr 83.2*.
Screening Cc1ccc(OCc2nnc(SCC(=O)c3ccccc3)n2-c2ccccc2)cc1 returned MPTP block 2.6, CendR NRP1 mod -0.8, ATG4B inhibitor 74.5*, SKN-1 block -9.0 and PLA2 ctr 77.6*.
CCc1cccc(C)c1NC(=O)COC(=O)c1c2c(nc3ccccc13)/C(=C\c1cccs1)CCC2 was read as MPTP block 4.6, CendR NRP1 mod 0.4, ATG4B inhibitor 46.2*, SKN-1 block 22.1 and PLA2 ctr 47.1.
Screening C/C(=N\NC(=O)c1c[nH]c2ccccc12)c1ccc(C)s1 returned F508del corr -0.7, MPTP block 0.3, CendR NRP1 mod 1.9, ATG4B inhibitor 0.9 and SKN-1 block 4.9.
For Cc1sc(NC(=O)c2ccccc2)c(C(=O)c2ccccc2)c1C the results were MPTP block 4.5, CendR NRP1 mod -2.7, ATG4B inhibitor 50.2*, SKN-1 block -1.9, ATG4B conf 72.8* and PLA2 ctr 42.5.
Screening Cc1ccc(C)c(N2CCN(C(=O)CCCn3c(=S)[nH]c4cc5c(cc4c3=O)OCO5)CC2)c1 returned MPTP block 0.3, CendR NRP1 mod -2.0, ATG4B inhibitor 51.8*, SKN-1 block 4.6 and PLA2 ctr 62.5*.
Screening COC(=O)c1ccc(CC(=O)c2nc3ccccc3s2)cc1 returned MPTP block 26.2, CendR NRP1 mod -4.4, ATG4B inhibitor 7.5 and SKN-1 block -8.5.
C[C@@]12CCC=C[C@H]1[C@H](c1ccc3ccccc3c1Br)N(Cc1ccccc1)C2=O was read as F508del corr 2.7, MPTP block -1.2, CendR NRP1 mod 12.8, ATG4B inhibitor 50.1*, SKN-1 block -13.9 and PLA2 ctr 76.3*.
For C[C@H]1CCCCO[C@@H](CN(C)Cc2ccc(C(=O)O)cc2)[C@@H](C)CN([C@@H](C)CO)C(=O)c2cc(NC(=O)Nc3ccc4c(c3)OCO4)ccc2O1 the results were F508del corr -0.9.
For O=S(=O)(c1cccc(Br)c1)N1CCN(c2ncnc3scc(-c4ccccc4)c23)CC1 the results were F508del corr 3.2, MPTP block -1.9, CendR NRP1 mod -6.0, ATG4B inhibitor -1.4 and SKN-1 block 24.4.
`COc1ccc(S(=O)(=O)N(C)C[C@@H]2OCCCC[C@H](C)Oc3ccc(NS(=O)(=O)c4ccc(F)cc4)cc3C(=O)N([C@@H](C)CO)C[C@@H]2C)cc1` gave F508del corr -0.8.
Screening COc1cc2c(cc1NC(=O)C(C)Sc1ccc(NC(C)=O)cc1)oc1ccccc12 (stereo not given) returned MPTP block 6.9, CendR NRP1 mod -0.9, ATG4B inhibitor 43.5*, SKN-1 block 1.5, ATG4B conf 90.9* and PLA2 ctr 39.1.
CCCNC(=O)N1CC2(CCN(Cc3cccc(F)c3)CC2)c2c([nH]c3cc(OC)ccc23)[C@@H]1CO was read as F508del corr 2.2.
For C[C@H](CO)N1C[C@H](C)[C@@H](CN(C)S(C)(=O)=O)Oc2ccc(NC(=O)CCCCCC(=O)Nc3ccccc3N)cc2C1=O the results were F508del corr -0.6.
For CC1CCN(C2=C(NS(=O)(=O)c3ccccc3)C(=O)c3ccccc3C2=O)CC1 the results were F508del corr -0.3, MPTP block 4.3, CendR NRP1 mod -4.4, ATG4B inhibitor 45.8*, SKN-1 block 14.4 and PLA2 ctr 64.5*.
Screening CCN1[C@@H]2c3ccc(C4=CCCCC4)c(=O)n3C[C@@H]2[C@@H](CO)[C@@H]1C(=O)NCc1ccccn1 returned F508del corr 0.3.
`O=C(Nc1cc(-c2ccccc2)sc1C(=O)O)c1cccc(F)c1` gave F508del corr 0.2, MPTP block 2.4, CendR NRP1 mod 1.9, ATG4B inhibitor 92.6*, SKN-1 block 21.0 and PLA2 ctr 90.5*.
`O=C(O)c1ccccc1NS(=O)(=O)c1ccc(N/N=C/c2cccc(O)c2O)c([N+](=O)[O-])c1` gave F508del corr -0.1, MPTP block 2.5, CendR NRP1 mod 2.2, ATG4B inhibitor 50.5*, SKN-1 block 7.0 and PLA2 ctr 53.1*.
`CCc1cccc(CC)c1NC(=O)COC(=O)c1ccccc1-c1nc2ccccc2s1` gave MPTP block 1.0, CendR NRP1 mod -8.9, ATG4B inhibitor 66.0*, SKN-1 block -2.5 and PLA2 ctr 73.7*.
`O=C(O)CN1C(=O)/C(=C\c2cc([N+](=O)[O-])ccc2OCc2ccccc2Cl)SC1=S` gave F508del corr -4.4, MPTP block 0.5, CendR NRP1 mod -79.0, ATG4B inhibitor 74.9*, SKN-1 block 23.0 and PLA2 ctr 60.0*.
CCc1oc2ccccc2c1C(=O)c1cc(Br)c(O)c(Br)c1 was read as F508del corr -4.3, MPTP block 44.1, CendR NRP1 mod -40.8, ATG4B inhibitor 95.5*, SKN-1 block -1.9 and PLA2 ctr 96.2*.
`O=C1N/C(=N\N=C\c2cccs2)SC1Cc1ccc(Cl)cc1` (stereo not given) gave MPTP block 3.4, CendR NRP1 mod -0.1, ATG4B inhibitor 43.2*, SKN-1 block -0.1 and PLA2 ctr -0.8.
Screening Cc1ccc(-c2[nH]nc3c2C(c2ccc(OC(=O)N4CCOCC4)cc2)C(C#N)=C(N)O3)cc1 (stereo not given) returned F508del corr -0.9, MPTP block 1.0, CendR NRP1 mod -1.9, ATG4B inhibitor 43.1*, SKN-1 block 4.8, ATG4B conf 77.8* and PLA2 ctr 42.4.
Screening C[C@@H]1CN([C@@H](C)CO)C(=O)c2cc(NC(=O)Nc3ccccc3)ccc2O[C@@H](C)CCCCO[C@@H]1CN(C)Cc1ccncc1 returned F508del corr -3.3.
For CCN(Cc1ccc2c(c1)OCCO2)C(=O)CSc1nc(C)nc2sc(C)c(C)c12 the results were F508del corr 4.9, MPTP block -0.5, CendR NRP1 mod -25.7, ATG4B inhibitor 46.8*, SKN-1 block 2.1 and PLA2 ctr 67.6*.
